Test results as given in ChEMBL document CHEMBL4513216, “Probing the Open Global Health Chemical Diversity Library for Multistage-Active Starting Points for Next-Generation Antimalarials” (ACS Infect Dis, 2020).
Hit rate of the full screen: of about 69,000 compounds, about 8,600 (12%) showed an effect of 50% or more. Many of the other results were omitted from the sample, so strong results are more common in it than they were.

Test system: Plasmodium berghei
Experiment: Screen against P. berghei liver stage (PbLuc), transformed with Luciferase, at 10uM
Assay type: functional, HepG2
Conditions: tested at 10 uM

SMILES	INHIBITION
Cc1cc(NC(=O)C(C)Cn2cncn2)no1 (stereo not given)	-1.445%
O=C(NCc1ccc(Cl)cc1Cl)NCC1(O)CCSC1 (stereo not given)	31.2%
COc1ccc(-c2nnc(CNCCn3cccn3)o2)cc1	23.5%
O=C(Cn1ccc2ccc(Cl)cc21)/N=c1\[nH]nc(C2CCCO2)s1 (stereo not given)	39.7%
COc1cccc(CN2CCCCCC2c2sccc2C)c1O (stereo not given)	23.5%
CC(=O)NCC1CCN(C(=O)NCCOc2ccc3c(c2)CCC3)CC1	25.1%
Cc1nc(C2(O)CCCNCC2)sc1CCOc1ccc(Cl)cc1 (stereo not given)	73.9%
CN(C)c1nccc(N2CCO[C@H]3CN(Cc4nccn4C)C[C@H]32)n1	80.2%
Cc1c(C)c2c(c(C)c1O)CC[C@](C)(C(=O)O)O2 [(R)-TROLOX]	-10.3%
CN1CCN(Cc2nnc(C3CCN(CC4CC4)CC3)n2C)CC1	-17%
Cc1ccc(-c2ncc(C(=O)NCCNC(=O)C3CC3)s2)c(C)c1	-91.8%
Fc1cccc(N2CCCC3(C2)CN(c2cnccn2)CCO3)c1 (stereo not given)	23.3%
Cc1cc(CN2C[C@@H]3COC[C@@H](C(=O)N4CCCCO4)[C@@H]3C2)oc1C	33.4%
CCn1cnnc1CNC(=O)N1CCCCCC1	-8.11%
COCCNC(=O)c1cc2c(s1)CCN2S(C)(=O)=O	6.55%
O=C(c1cccnc1)N1CCN(c2ccc(-n3cccc3)nn2)CC1	0.647%
CC1(C)Cc2ccc(C(=O)NC3CCS(=O)(=O)C3)c(O)c2O1 (stereo not given)	36.8%
CO[C@H]1CN(S(=O)(=O)c2ccccc2F)C[C@@]12CCCO2	3.48%
Cc1n[nH]c(C2CN(CC(=O)NCc3cccs3)CCO2)n1 (stereo not given)	8.9%
CCC(=O)N1CCCC(c2nc(N(C)C)ncc2-c2ccc(F)cc2)C1 (stereo not given)	73.1%
CCn1cnnc1C1CCN(C(=O)COc2ccc(Cl)cc2)CC1	-37.7%
C[C@]1(O)CN(Cc2ncccc2F)CC[C@@H]1Oc1ccccc1	24.4%
CC(Cc1cccc(Cl)c1)NC(=O)NCc1ncnn1C (stereo not given)	64.3%
Cc1ccc(N2CCN(C(=O)COc3ncccn3)CC2)nn1	-38.7%

SMILES	INHIBITION
CCCNC(=O)COc1cc(C)c2c(C)nn(-c3ccccc3)c2n1	31.3%
c1cnc(Nc2ccc(C3CCCCN3Cc3ccncc3)cn2)nc1 (stereo not given)	23.3%
Cc1nn(C)cc1S(=O)(=O)NCC(c1ccccc1Cl)N1CCCC1 (stereo not given)	13.5%
CCCc1nc(CN(CC)Cc2ccc(O)c(C(=O)O)c2)no1	14.3%
c1csc(CN2CCc3ncnc(C4CCOC4)c3CC2)n1 (stereo not given)	31.4%
O=C(C1CNCCN1C(=O)CCOc1ccccc1)N1CCCC1 (stereo not given)	-27.5%
COCCNC(=O)c1sccc1N(C)S(=O)(=O)c1ccc(Cl)cc1	51.6%
Cc1cccc(-c2cc(-c3c(C)nn(CCO)c3C)c(C#N)c(N)n2)c1	-13.2%
O=C(NCCCc1nc(=O)[nH][nH]1)c1ccc(Cl)cn1	67.5%
CS(=O)(=O)Cc1ccc(C(=O)Nc2ccc3c(c2)C(=O)NC3)cc1	37.9%
c1ccc(CN2CCc3c(CNc4nccs4)n[nH]c3C2)nc1	34.4%
CC(NC(=O)Nc1cccnc1N1CCCC1)c1ccncc1 (stereo not given)	7.12%
CC(C)c1nccn1C(C)C(=O)N1CCN(c2cnccn2)CC1 (stereo not given)	-6.28%
CNc1cc(C2CCN2c2ncccn2)nc(C)n1 (stereo not given)	15.5%
COc1ccc(NC(=O)C2OC(c3cccs3)=NN2C(C)=O)cc1 (stereo not given)	28.3%
CCN1CCN(C(=O)CCC2CCN(C(=O)CCSC)CC2)CC1	33.5%
O=c1oc(-c2cccs2)nn1CC(O)c1ccc2c(c1)CCC2 (stereo not given)	59.4%
c1cnc(N2CCC3(COCc4cnc(-c5cccnc5)nc43)C2)nc1 (stereo not given)	59.7%
CNC1CCCN(Cc2noc(C3CC3)n2)C1 (stereo not given)	-17.4%
CNC(=O)[C@H]1C[C@H]2CN(Cc3cccc(C)c3)C[C@@H]1O2	57.3%
CCCNC(=O)NC(=O)CN1C=Nc2ccccc2S1(=O)=O	-3.7%
c1cnc(-c2nc(CN3CCn4c(nnc4C4CC4)C3)cs2)nc1	-0.219%
Cn1ccc2c(-c3cc(N4CCOCC4)ncn3)ccnc21	-3.96%
COc1ccc(NC(=O)c2ccco2)c(N2CCN(C(C)=O)CC2)n1	44%

SMILES	INHIBITION
CCc1c(C)nn(CCN2CC3(CCOC3)CCC2=O)c1C (stereo not given)	44.3%
COc1ccc(OC2CCN(Cc3ccn(C)c(=O)c3)CC2)cc1	45.7%
Cc1ccc2c(n1)N(CCN(C)C)CCN(C(=O)c1ccc[nH]1)C2	10.8%
COc1ccc(CN2Cc3nnn(C)c3C(COCCN(C)C)C2)cc1 (stereo not given)	16.4%
CN(C)CCN(Cc1ccc(Cl)cc1)C(=O)c1cnccn1	68.3%
Cc1cnc(N2CCCC(c3ccccc3)C2)nc1-c1ccnn1C (stereo not given)	71%
CC1CCN(CCCNC(=O)NC(C)c2nncn2C)CC1 (stereo not given)	52.3%
Cc1sc(NC(=O)CCC(=O)O)c(C(N)=O)c1-c1ccc(Cl)cc1Cl	41.6%
Nc1cc2c(nn1)CCN(C(=O)Cc1ccc3c(c1)CCCC3)C2	8.4%
CC(C)Cc1noc(CN2CCOCC2)n1	1.48%
Cc1ccc(-n2ncc(C(=O)NCC3CCS(=O)(=O)C3)c2C)cc1 (stereo not given)	-24.2%
CNC(=O)c1nc(CC(=O)Nc2cccc(C(F)(F)F)c2)no1	-2.61%
CCc1c(C)nc2cc(C3CCN(CCc4ccccc4)C3)nn2c1O (stereo not given)	83.3%
Cc1cc(N2CCCC(c3[nH]ncc3Cc3ccccc3)C2)nc(N)n1 (stereo not given)	86.8%
CCN1CCO[C@@H]2CN(S(=O)(=O)c3cccs3)CC[C@@H]2C1	15.6%
Cc1ccc(CN[C@@H]2COC[C@H]2c2ccc(F)cc2)cc1C	49%
CCOC(=O)Cc1csc(NC(=O)c2ccc(=O)[nH]n2)n1	18.4%
CN(CC(=O)N1CCCC1)Cc1nc2c(cnn2C)c(=O)[nH]1	64%
CCN1CCOC(CNCc2ccccc2OCc2cccnc2)C1 (stereo not given)	-46.55%
CC(C)C(=O)N1CCc2c(CN(C)Cc3ccco3)cncc2C1	-11.2%
Cc1csc(CN2CCn3c(COc4cccnc4)cnc3C2C)n1 (stereo not given)	31.2%
COc1c(CNCCNC(=O)c2ccccc2F)c(C)nn1C	-7.31%
